# PMC5540273 (PLoS ONE, 2017)
# Values joined by “and” are separate entries in the source; they are usually repeats but may differ in a detail not shown here. Equal values may be shown once. Read-outs that look alike come from different tables or passages of the source.
# Legend:
# [1] = system: NEK3; conditions: concentration: 1 μM, replicates: in singlicate, n = 1
# [2] = system: NEK4; conditions: concentration: 1 μM, replicates: in singlicate, n = 1
# [3] = system: NEK5; conditions: concentration: 1 μM, replicates: in singlicate, n = 1
# [4] = system: NEK6; conditions: concentration: 1 μM, replicates: in singlicate, n = 1
# [5] = system: NEK7; conditions: concentration: 1 μM, replicates: in singlicate; n = 1
# [6] = system: NEK9; conditions: concentration: 1 μM, replicates: in singlicate, n = 1
# [7] = system: T1, NIK; conditions: concentration: 1 μM, replicates: in singlicate, n = 1
# T1 construct: gene MAP3K14
# [8] = system: T2, NIM1; conditions: concentration: 1 μM, replicates: in singlicate; n = 1
# T2 construct: gene MGC42105
# [9] = system: NLK; conditions: concentration: 1 μM, replicates: in singlicate, n = 1
# [10] = system: T3, OSR1; conditions: concentration: 1 μM, replicates: in singlicate, n = 1
# T3 construct: gene OXSR1
# [11] = system: PAK1; conditions: concentration: 1 μM, replicates: in singlicate, n = 1
# [12] = system: PAK2; conditions: concentration: 1 μM, replicates: in singlicate, n = 1
# [13] = system: PAK3; conditions: concentration: 1 μM, replicates: in singlicate; n = 1
# [14] = system: PAK4; conditions: concentration: 1 μM, replicates: in singlicate; n = 1
# [15] = system: PAK6; conditions: concentration: 1 μM, replicates: in singlicate; n = 1
# [16] = system: PAK7; conditions: concentration: 1 μM, replicates: in singlicate, n = 1
# [17] = system: T4, PCTK1; conditions: concentration: 1 μM, replicates: in singlicate; n = 1
# T4 construct: gene CDK16
# [18] = system: T5, PCTK2; conditions: concentration: 1 μM, replicates: in singlicate, n = 1
# T5 construct: gene CDK17
# [19] = system: T6, PCTK3; conditions: concentration: 1 μM, replicates: in singlicate, n = 1
# T6 construct: gene CDK18
# [20] = system: PDGFRA; conditions: concentration: 1 μM, replicates: in singlicate, n = 1
# 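Note: KINOMEscan kinase panel screen.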
smiles,measurement,setting,value
Nc1n[nH]c2nnc(-c3ccccc3)cc12 [SB-517389],%Inh,[1],29%
same,%Inh,[2],21%
same,%Inh,[3],27%
same,%Inh,[4],0%
same,%Inh,[5],0%
same,%Inh,[6],7%
same,%Inh,[7],0%
same,%Inh,[8],15%
same,%Inh,[9],36%
same,%Inh,[10],0%
same,%Inh,[11],12%
same,%Inh,[12],8%
same,%Inh,[13],0%
same,%Inh,[14],0%
same,%Inh,[15],0%
same,%Inh,[16],2%
same,%Inh,[17],7%
same,%Inh,[18],20%
same,%Inh,[19],15%
same,%Inh,[20],0%
COC(=O)c1c(-c2ccccc2)c2cc(Cl)ccc2c(=O)n1Cc1ccc(S(C)(=O)=O)cc1,%Inh,[1],4%
same,%Inh,[2],0%
same,%Inh,[3],0%
same,%Inh,[4],2%
same,%Inh,[5],0%
same,%Inh,[6],0%
same,%Inh,[7],0%
same,%Inh,[8],0%
same,%Inh,[9],0%
same,%Inh,[10],0%
same,%Inh,[11],6%
same,%Inh,[12],0%
same,%Inh,[13],0%
same,%Inh,[14],0%
same,%Inh,[15],0%
same,%Inh,[16],0%
same,%Inh,[17],28%
same,%Inh,[18],3%
same,%Inh,[19],0%
same,%Inh,[20],15%
Cc1cc(N2CCC(NS(=O)(=O)c3ccc(F)cc3)CC2)nc(Nc2cccc(C#N)c2)n1.O=C(O)C(F)(F)F [GSK1653537],%Inh,[1],0%
same,%Inh,[2],0%
same,%Inh,[3],0%
same,%Inh,[4],0%
same,%Inh,[5],0%
same,%Inh,[6],0%
same,%Inh,[7],0%
same,%Inh,[8],18%
same,%Inh,[9],35%
same,%Inh,[10],6%
same,%Inh,[11],0%
same,%Inh,[12],19%
same,%Inh,[13],6%
same,%Inh,[14],0%
same,%Inh,[15],0%
same,%Inh,[16],0%
same,%Inh,[17],0%
same,%Inh,[18],0%
same,%Inh,[19],18%
same,%Inh,[20],0%
Cc1ccc(C)c(NC(=O)NCCNc2ccnc(Nc3ccc(F)cc3)n2)c1 [GSK1379878],%Inh,[1],0%
same,%Inh,[2],0%
same,%Inh,[3],3%
same,%Inh,[4],0%
same,%Inh,[5],0%
same,%Inh,[6],9%
same,%Inh,[7],10%
same,%Inh,[8],0%
same,%Inh,[9],0%
same,%Inh,[10],0%
same,%Inh,[11],0%
same,%Inh,[12],0%
same,%Inh,[13],0%
same,%Inh,[14],0%
same,%Inh,[15],100%
same,%Inh,[16],0%
same,%Inh,[17],0%
same,%Inh,[18],0%
same,%Inh,[19],0%
same,%Inh,[20],0%
Cc1ccc(O)cc1Nc1cc(C(F)(F)F)nc2ccc(-c3ccncc3)cc12 [GW630823],%Inh,[1],0%
same,%Inh,[2],0%
same,%Inh,[3],6%
same,%Inh,[4],8%
same,%Inh,[5],58%
same,%Inh,[6],42%
same,%Inh,[7],0%
same,%Inh,[8],0%
same,%Inh,[9],10%
same,%Inh,[10],0%
same,%Inh,[11],21%
same,%Inh,[12],10%
same,%Inh,[13],0%
same,%Inh,[14],21%
same,%Inh,[15],20%
same,%Inh,[16],7%
same,%Inh,[17],0%
same,%Inh,[18],2%
same,%Inh,[19],0%
same,%Inh,[20],0%
Cc1cccc(-c2nc(Nc3ccc4[nH]nnc4c3)c3ccccc3n2)n1 [GW867587],%Inh,[1],22%
same,%Inh,[2],0%
same,%Inh,[3],2%
same,%Inh,[4],0%
same,%Inh,[5],0%
same,%Inh,[6],0%
same,%Inh,[7],21%
same,%Inh,[8],0%
same,%Inh,[9],0%
same,%Inh,[10],0%
same,%Inh,[11],9%
same,%Inh,[12],41%
same,%Inh,[13],0%
same,%Inh,[14],0%
same,%Inh,[15],0%
same,%Inh,[16],0%
same,%Inh,[17],0%
same,%Inh,[18],0%
same,%Inh,[19],0%
same,%Inh,[20],0%
c1ccc(-c2ccc3c(-c4ccnc(Nc5ccc6c(c5)OCCO6)n4)cnn3n2)cc1 [GW818941],%Inh,[1],0%
same,%Inh,[2],4%
same,%Inh,[3],14%
same,%Inh,[4],15%
same,%Inh,[5],43%
same,%Inh,[6],27%
same,%Inh,[7],10%
same,%Inh,[8],7%
same,%Inh,[9],17%
same,%Inh,[10],0%
same,%Inh,[11],6%
same,%Inh,[12],28%
same,%Inh,[13],18%
same,%Inh,[14],0%
same,%Inh,[15],83%
same,%Inh,[16],0%
same,%Inh,[17],0%
same,%Inh,[18],7%
same,%Inh,[19],0%
same,%Inh,[20],8%
CS(=O)(=O)CCNCc1nc(-c2ccc3ncnc(Nc4ccc(OCc5cccc(F)c5)c(Cl)c4)c3c2)cs1.Cl [GW583340],%Inh,[1],3%
same,%Inh,[2],0%
same,%Inh,[3],6%
same,%Inh,[4],0%
same,%Inh,[5],0%
same,%Inh,[6],11%
same,%Inh,[7],0%
same,%Inh,[8],6%
same,%Inh,[9],0%
same,%Inh,[10],0%
same,%Inh,[11],19%
same,%Inh,[12],9%
same,%Inh,[13],0%
same,%Inh,[14],0%
same,%Inh,[15],0%
same,%Inh,[16],7%
same,%Inh,[17],3%
same,%Inh,[18],16%
same,%Inh,[19],10%
same,%Inh,[20],0%
COc1ccc(-c2nc3n(c2-c2ccncc2)CCC3)cc1 [SKF-104493],%Inh,[1]; 1 µM,19% and 0%
same,%Inh,[2]; 1 µM,19% and 0%
same,%Inh,[3]; 1 µM,0% and 16%
same,%Inh,[4]; 1 µM,5% and 0%
same,%Inh,[5],0%
same,%Inh,[6]; 1 µM,0% and 23%
same,%Inh,[7]; 1 µM,0% and 6%
same,%Inh,[8],19%
same,%Inh,[9]; 1 µM,28% and 64%
same,%Inh,[10]; 1 µM,2% and 0%
same,%Inh,[11]; 1 µM,0% and 27%
same,%Inh,[12]; 1 µM,23% and 10%
same,%Inh,[13],0%
same,%Inh,[14],0%
same,%Inh,[15],0%
same,%Inh,[16]; 1 µM,0% and 15%
same,%Inh,[17],0%
same,%Inh,[18]; 1 µM,3% and 0%
same,%Inh,[19]; 1 µM,0% and 28%
same,%Inh,[20]; 1 µM,25% and 3%
COc1ccc(NC(=O)Nc2ccc(C)c(-c3ccc(C(=O)Nc4ccncc4)cc3)c2)cc1 [GSK1398475],%Inh,[1],10%
same,%Inh,[2],0%
same,%Inh,[3],8%
same,%Inh,[4],0%
same,%Inh,[5],0%
same,%Inh,[6],0%
same,%Inh,[7],0%
same,%Inh,[8],0%
same,%Inh,[9],43%
same,%Inh,[10],0%
same,%Inh,[11],0%
same,%Inh,[12],0%
same,%Inh,[13],3%
same,%Inh,[14],0%
same,%Inh,[15],0%
same,%Inh,[16],9%
same,%Inh,[17],0%
same,%Inh,[18],0%
same,%Inh,[19],0%
same,%Inh,[20],28%
